Source: PubChem BioAssay (NCI)
Several values for one entry are separate records, joined by “and”; a condition that tells them apart may be missing. Equal entries are not always repeated. The panel holds about 83,000 compounds, 20% with a hit somewhere; the sample as a whole holds those more often.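 Cell lines were cultured in 96-well plates, exposed to a single compound concentration, and assessed for percent growth 48 hours later.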 Unmarked numbers belong to inactive results. Activity calls are given as the source filed them. Rule for the calls: active = growth percent below 10; inactive = the rest.

Each molecule was assayed on MDA-MB-468 breast (assay: NCI-60 one-dose screen, 48 h (100 = growth as untreated, 0 = no growth, -100 = all killed)). Settings: 10 µM unless noted.

SMILES | growth
Clc1ccc2c(NCCCNCc3ccc4c(c3)OCO4)ccnc2c1 | -11.9% (active)
O=S(=O)(NCCNc1cc(-c2cn(-c3ccccc3)nc2-c2cccc(O)c2)ccn1)c1cccc(F)c1 | 15.2%
Clc1ccc(Nc2nnc(-c3ccc4c(c3)OCO4)o2)cc1 | 106%
Nc1nc(N)c(N=Nc2ccc(C(=O)O)cc2)c(N)n1 | 114%
O=C1c2c(c3c4cc(Br)ccc4[nH]c3c3ccc4ccccc4c23)C(=O)N1CCN1CCNCC1 | 79.6%
C=CCN=C1NC(=O)/C(=C/c2cc(C(C)(C)C)c(O)c(C(C)(C)C)c2)S1 | 43.4%
CCC(=O)Oc1c(C)cc(O)c2ccccc12 | 5.03% (active)
CCCC(=O)Oc1ccc(CC)cc1 | 117%
COc1cc(CNC(=O)/C=C/C=C/c2ccc3c(c2)OCO3)ccc1OCc1cn(-c2ccc(C)c(C)c2)nn1 | 65.2%
COCCCNCC(=O)Nc1c(C)cccc1C | 112%
CCOC(=O)Nc1ccc2c(ccn2C(=O)c2cccc(F)c2)c1 | 34.5%
C#CC[C@@H]1C[C@]2(C)[C@H]3CC=C4[C@H]5CC(C)(C)CC[C@]5(C(=O)NCCCCN)CC[C@@]4(C)[C@]3(C)CC[C@H]2C(C)(C)[C@H]1OC(C)=O | -39.7% (active)
Nc1c(C(=O)Nc2ccncc2)sc2nc3c(cc12)C(O)CCC3 (stereo not given) | 88.5%
O=C(Nc1ccc(F)cc1)Nc1ccc(CCO)cc1 | 105%
CC1(COc2ccc3ncc(C#Cc4cncc(C(=O)Nc5cc(C(C)(C)C)on5)c4)n3n2)COC1 | 85%
COC1(OC)C2(Cl)C(Cl)=C(Cl)C1(Cl)C1COCC12 (stereo not given) | 87%
COc1ccc(CNc2ccc3nc(NC(=O)CN4CCCCCC4)sc3c2)cc1 | 46.8%
O=C(N/N=C/c1cccc2ccccc12)C1CC1 | 120% and 106%
c1ccc(-c2cn3ccnc3c(-c3ccc4ncn(C5CCCCC5)c4c3)n2)cc1 | 45.6%
Cc1[nH]n(-c2cccc(Cl)c2)c(=O)c1/C=C1\C=Nc2ccc(Br)cc21 | 35.7%

SMILES | growth
N#C/C(=C\c1ccc(-c2ccccc2)o1)c1nc(-c2ccco2)cs1 | -32.4% (active)
COc1ccc(-c2cc(-c3ccc(N4CCOCC4)cc3)n3c(n2)nc2ccccc23)cc1OC | 93.7%
COc1ccc([C@H]2[C@H](O)C(=O)N2c2cc(OC)c(OC)c(OC)c2)cc1F | 26.4%
C=C1c2c(C)nn(-c3ccc(NC(C)=O)cc3)c2N(C)C23CC1C1(C)c4c(C)nn(-c5ccc(NC(C)=O)cc5)c4N(C)C(C)(CC12)C3 (stereo not given) | 14.5%
CCC1=C(c2ccc(OC)cc2)C(C)(C)Oc2c1ccc(O)c2CN1CCCC1 | -45.1% (active)
O=c1c2ccccc2nc(SCCN2CCCCC2)n1CCc1ccccc1 | 92%
COc1cc(N=Cc2sc(Nc3nccs3)nc2O)cc(OC)c1OC | 84.8%
CC(=O)N1c2ccccc2NC2=C(C(=O)N(C)C2(C)C)C1C (stereo not given) | 19.2%
COc1ccc(-c2cnc3c(-c4cccc5ncccc45)cnn3c2)cc1 | 57.1%
Cc1cccc(C)c1NC(=S)/N=C\c1c(O)[nH]c(=O)[nH]c1=O | 114%
COc1cccc(NC2=CC(=O)C(C)=C(C)C2=O)c1 | 25.8%
CCNC(=O)Oc1ccc(/C(=C(/C)c2ccc(Cl)cc2)c2ccc(OCCN3CCCC3)cc2)cc1 | 84.1%
Cc1ccc(-n2c3c(c(-c4ccccc4)c2-c2ccccc2)C2=NCCN2C=N3)cc1 | 81.8%
O=C(CC(O)c1ccccc1)Nc1ccccn1 (stereo not given) | 119%
CCOC(=O)/C(=C/c1ccc(OC)cc1)N(CC)CC | 106%
CCN(CC)c1cc(C)c(Cc2c(OC)ccc3ccccc23)cc1C | 99.6%
O=C1Nc2ccc(Cl)cc2/C1=N/N=C(c1ccccc1)c1ccccc1 | 107%
COc1ccc(/C=C/c2c(C(=O)/C=C/c3cccs3)c(C)nc3ccccc23)cc1 | 66.9%
CCCCCN(CCCCC)C(C)C(O)c1ccc2cc(Cl)c3ccccc3c2c1 (stereo not given) | 91%
O=C(O)c1ccc(-n2cc(CNc3ccc(Cl)cc3)c(-c3ccccc3)n2)cc1 | 102%
